Measured values published in PubChem BioAssay (NCI).
Where “and” joins values, the source holds several entries; their conditions need not be identical. Equal entries are not always repeated. This is part of a sample that, as a whole, favours compounds with a hit. Of some 83,000 tested, about 20% had one in any assay.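 Cells were grown in 96-well plates and exposed to the test compound at a single concentration for 48 hours; results are reported as percent growth, with values below 10 considered active.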 Values without a mark were called inactive. Calls of active or inactive are those of the source.

Assays:
Assay in all cases: NCI-60 one-dose screen, 48 h (100 = growth as untreated, 0 = no growth, -100 = all killed)
Details in all cases: 10 µM unless noted
[1] = test system: NCI-H23 lung
[2] = test system: NCI-H226 lung
[3] = test system: NCI-H322M lung
[4] = test system: HOP-62 NSCLC
[5] = test system: NCI-H460 lung
[6] = test system: HOP-92 NSCLC
[7] = test system: NCI-H522 lung
[8] = test system: A549/ATCC NSCLC
[9] = test system: 786-0 renal
[10] = test system: COLO 205 colon
[11] = test system: DU-145 prostate
[12] = test system: K-562 leukemia
[13] = test system: MALME-3M melanoma
[14] = test system: MDA-MB-231 breast
[15] = test system: RXF 393 renal
[16] = test system: SF-268 CNS
[17] = test system: SF-295 CNS
[18] = test system: SF-539 CNS
[19] = test system: UACC-257 melanoma
[20] = test system: M14 melanoma

Compound | growth [1] | growth [2] | growth [3] | growth [4] | growth [5] | growth [6] | growth [7] | growth [8] | growth [9] | growth [10] | growth [11] | growth [12] | growth [13] | growth [14] | growth [15] | growth [16] | growth [17] | growth [18] | growth [19] | growth [20]
CC(=O)Nc1nc2c(s1)C1=CC[C@H]3[C@@H]4CC[C@H](OC(C)=O)[C@@]4(C)CC[C@@H]3[C@@]1(C)CC2 | 69.7% | 91.7% | 75.2% | 55.6% | 64.1% | 87.2% | 39.3% | 54% | 32% | 67.3% | 72.1% | 35.1% | 66.5% | 80.3% | 7.7% (active) | 58.4% | 29.4% | 14% | 79.2% | 39.7%
O=C1NC(=O)C(=Cc2ccccc2)C(=O)N1 | 98.5% and 102% | 96.1% and 101% | 106% and 105% | 94.9% and 92.6% | 127% and 105% | 85.9% and 109% | 96.1% and 94.5% | 101% and 91.4% | 102% and 107% | 135% and 109% | 103% and 111% | 86.2% and 112% | 96.1% and 109% | 96.4% and 110% | 98.5% and 116% | 92.9% and 104% | 107% and 102% | 133% and 101% | 98.6% | 103% and 106%
Cc1nnc([S-])o1.[Au+].c1ccc([PH+](c2ccccc2)c2ccccc2)cc1 | 61.5% | 114% | 88.4% | 121% | 86% | -9.28% (active) | -81.1% (active) | 76.4% | 38.8% | 55.4% | 62.4% | 12.8% | 48.1% | 61.4% | -53.8% (active) | 43.4% | 92.1% | 67.8% | 27.9% | 31.8%
Cn1cc(-c2csc(-c3cn(CCCCN4CCOCC4)c4ccc(F)cc34)n2)c2cccnc21 | 80.3% | 60.2% | 84.3% | 85.6% | 93.5% | 52.8% | 57.2% | 75.1% | 63.2% | 65.9% | 100% | -49.7% (active) | -60.3% (active) | 35.2% | 16.3% | 63% | 50.8% | 69.7% | -45.1% (active) | -53.9% (active)
CC[PH+](CC)CC.O=COC1OC([S-])C(OC=O)C(OC=O)C1OC=O.[Au+] (stereo not given) | -57.3% (active) | -66.7% (active) | -95.9% (active) | -83.1% (active) | -59% (active) | -86.8% (active) | -75% (active) | -76.6% (active) | -83.4% (active) | -84.9% (active) | -43.7% (active) | -6.71% (active) | -92.1% (active) | -76.3% (active) | -91% (active) | -78.5% (active) | -16.3% (active) | -99.2% (active) | -83.6% (active) | -63.1% (active)
Cc1ccccc1-n1c(/C=C\c2ccccn2)nc2ccccc2c1=O | 55.5% | 97.8% | 44.9% | 107% | 68% | 41.2% | 54.8% | 80.4% | -1.31% (active) | 94.2% | 21.3% | 23.8% | 59.5% | 77.1% | 7.42% (active) | 61.7% | 74.4% | 82.8% | 81.8% | 64.9%
Cc1cc(NC(=O)NCCCOc2ccc(N3C(N)=NC(N)=NC3(C)C)cc2Cl)ccc1S(=O)(=O)F | 24.1% | 55.7% | 54.2% | 51.9% | 13.6% | 74.6% | 7.9% (active) | 14.7% | 40.1% | 27.9% | 33.6% | 25.1% | 55.6% | 71.7% | 48.6% | 32.7% | 30.4% | 17.5% | 25.9% | 41%
CN(C)c1ccc(C=C2C(=O)NC(=O)NC2=O)cc1 | 70.8% | 97.6% | 123% | 110% | 102% | 86.8% | 69.6% | 92.6% | 109% | 107% | 102% | 109% | 96.4% | 88.2% | 94% | 93.5% | 95.5% | 96.7% | -19.7% (active) | 86.5%
CC[C@H](C)[C@H](NC(=O)CN(C)C)C(=O)N(C)[C@H](C[C@@H](OC(C)=O)c1nc(C(=O)NC23C4C5C2C2C3C4C52C(=O)OC)cs1)C(C)C (stereo not given in full) | 21.3% | 31.7% | 42.2% | 19.4% | 3.35% (active) | 66.1% | 24.1% | 21.3% | 31.3% | -7.69% (active) | 2.37% (active) | 7.65% (active) | 35.1% | 1.39% (active) | 2.8% (active) | 21.1% | 9.98% (active) | -1.99% (active) | 49.2% | -35.8% (active)
O=c1[nH]c(=O)[nH]c(=O)[nH]1 | 97.9% | 122% | 104% | 85.2% | 111% | 113% | 95.5% | 108% | 96.9% | 115% | 119% | 65.2% | 114% | 122% | 91.1% | 116% | 97.6% | 104% | 146% | 111%
COc1cc2c(cc1OC)[C@@H]1C(=O)c3ccc4c(c3O[C@@H]1CO2)C[C@H](C(C)C)O4 | 34.2% | 62.8% | 82.1% | 63.6% | 51.5% | 57.3% | 30.5% | 65.5% | 60.2% | 82.4% | 85.5% | 19.9% | 56.5% | 78.3% | 102% | 79.7% | 18.6% | 70.7% | 58% | 75.4%
